Experimental data published in publication PMC7862700, “An all-to-all approach to the identification of sequence-specific readers for epigenetic DNA modifications on cytosine”.

How the values were obtained:
Assay in all cases: DAPPL (digital affinity profiling via proximity ligation, sequencing); 10 mM Tris-HCl pH 7.5, 50 mM NaCl, 1 mM DTT, 4% glycerol, room temperature, 30 min; GST-TFs on glutathione beads, 16-mer random dsDNA library, 0.1% formaldehyde crosslink after washing; high values mean tight binding
FEV = target: T1, FEV (Homo sapiens, UniProt Q99581 1-238); conditions: protein: recombinant; tags: N-terminal GST; dsDNA, one strand shown
T1 sequence: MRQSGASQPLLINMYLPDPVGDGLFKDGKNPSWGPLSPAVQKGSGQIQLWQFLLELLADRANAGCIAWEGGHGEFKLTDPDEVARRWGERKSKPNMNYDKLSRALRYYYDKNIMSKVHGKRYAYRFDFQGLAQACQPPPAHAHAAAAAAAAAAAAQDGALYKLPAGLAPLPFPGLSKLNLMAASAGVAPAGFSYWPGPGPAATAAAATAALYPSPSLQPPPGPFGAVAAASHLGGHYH
Method in brief: (§1)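 Sequencing on an Illumina NextSeq500 followed washing, crosslinking with 0.1% formaldehyde, proximity ligation (BsaI/T4 ligase, 1 h, 37 °C) and PCR amplification of pools that had been incubated for 30 min at room temperature with 200 nmole of a random double-stranded 16-mer DNA library in Tris/NaCl/DTT/glycerol buffer. Each pool held DNA-barcoded human transcription factors, expressed in yeast as GST fusions and captured on glutathione beads, plus a tag-only sample. Binding signal is a hexamer's read frequency for a factor divided by its frequency in the tag-only sample.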

ETV5 = ETV5 (Homo sapiens, UniProt P41161 1-510); conditions: protein: recombinant; tags: N-terminal GST; dsDNA, one strand shown
Sequence of ETV5 (P41161 whole entry): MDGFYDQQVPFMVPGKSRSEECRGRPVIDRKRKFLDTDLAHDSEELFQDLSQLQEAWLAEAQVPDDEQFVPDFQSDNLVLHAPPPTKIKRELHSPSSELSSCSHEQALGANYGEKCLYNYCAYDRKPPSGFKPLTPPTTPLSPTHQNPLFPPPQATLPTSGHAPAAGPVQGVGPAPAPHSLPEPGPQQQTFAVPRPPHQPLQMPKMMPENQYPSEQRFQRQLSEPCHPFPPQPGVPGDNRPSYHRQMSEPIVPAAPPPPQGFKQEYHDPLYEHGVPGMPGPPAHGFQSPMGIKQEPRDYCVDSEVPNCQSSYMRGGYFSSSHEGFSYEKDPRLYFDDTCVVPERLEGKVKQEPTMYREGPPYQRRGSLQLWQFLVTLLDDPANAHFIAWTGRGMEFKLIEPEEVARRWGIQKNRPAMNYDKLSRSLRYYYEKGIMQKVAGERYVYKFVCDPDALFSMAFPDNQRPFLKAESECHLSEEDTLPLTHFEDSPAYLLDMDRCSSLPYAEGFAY
Method in brief: as §1

HSF1 = HSF1 (Homo sapiens, UniProt Q00613 1-529); conditions: protein: recombinant; tags: N-terminal GST; chain copies: 3; dsDNA, one strand shown
Sequence of HSF1 (Q00613 whole entry): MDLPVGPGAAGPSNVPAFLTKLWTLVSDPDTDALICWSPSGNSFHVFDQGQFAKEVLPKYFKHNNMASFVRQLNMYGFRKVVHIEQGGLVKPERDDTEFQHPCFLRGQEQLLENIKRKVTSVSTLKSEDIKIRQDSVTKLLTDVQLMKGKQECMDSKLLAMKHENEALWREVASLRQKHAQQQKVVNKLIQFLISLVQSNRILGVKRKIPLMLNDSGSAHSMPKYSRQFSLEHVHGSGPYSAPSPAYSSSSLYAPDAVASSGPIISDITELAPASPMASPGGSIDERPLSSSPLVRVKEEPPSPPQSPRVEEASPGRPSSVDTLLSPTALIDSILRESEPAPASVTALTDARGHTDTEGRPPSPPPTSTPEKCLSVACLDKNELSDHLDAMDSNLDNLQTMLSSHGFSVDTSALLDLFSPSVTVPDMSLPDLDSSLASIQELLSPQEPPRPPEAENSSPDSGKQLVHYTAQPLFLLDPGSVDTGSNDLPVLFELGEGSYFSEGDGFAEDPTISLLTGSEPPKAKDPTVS
Method in brief: as §1

SPIC = target: T2, SPIC (Homo sapiens, UniProt Q8N5J4 1-248); conditions: protein: recombinant; tags: N-terminal GST; dsDNA, one strand shown
T2 sequence: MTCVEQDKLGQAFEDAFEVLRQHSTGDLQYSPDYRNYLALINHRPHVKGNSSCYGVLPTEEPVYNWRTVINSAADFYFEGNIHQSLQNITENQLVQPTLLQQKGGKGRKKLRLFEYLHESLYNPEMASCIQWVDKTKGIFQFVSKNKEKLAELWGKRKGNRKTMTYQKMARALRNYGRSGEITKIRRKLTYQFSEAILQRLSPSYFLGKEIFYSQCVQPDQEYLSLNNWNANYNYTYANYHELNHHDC
Method in brief: as §1

ELF4 = ELF4 (Homo sapiens, UniProt Q99607 1-663); conditions: protein: recombinant; tags: N-terminal GST; dsDNA, one strand shown
Sequence of ELF4 (Q99607 whole entry): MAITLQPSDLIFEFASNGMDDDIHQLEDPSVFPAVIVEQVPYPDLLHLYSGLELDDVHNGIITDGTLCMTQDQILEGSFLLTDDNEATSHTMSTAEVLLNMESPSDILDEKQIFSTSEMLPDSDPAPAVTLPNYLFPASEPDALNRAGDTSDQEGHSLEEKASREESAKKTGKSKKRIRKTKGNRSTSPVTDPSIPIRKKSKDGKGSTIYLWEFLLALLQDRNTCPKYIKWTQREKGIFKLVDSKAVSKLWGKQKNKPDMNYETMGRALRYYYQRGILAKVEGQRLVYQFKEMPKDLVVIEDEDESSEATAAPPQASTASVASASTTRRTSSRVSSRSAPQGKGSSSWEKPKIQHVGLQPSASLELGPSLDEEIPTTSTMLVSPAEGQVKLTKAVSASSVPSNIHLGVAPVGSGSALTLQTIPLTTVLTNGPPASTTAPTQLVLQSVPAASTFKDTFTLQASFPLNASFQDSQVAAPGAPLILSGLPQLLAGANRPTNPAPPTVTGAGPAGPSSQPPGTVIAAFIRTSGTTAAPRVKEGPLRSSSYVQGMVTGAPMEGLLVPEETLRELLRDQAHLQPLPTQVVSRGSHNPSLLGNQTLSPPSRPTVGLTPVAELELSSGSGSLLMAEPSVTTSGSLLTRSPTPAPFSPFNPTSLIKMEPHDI
Method in brief: as §1

ELK4 = target: T3, ELK4 (Homo sapiens, UniProt P28324-2 1-405); conditions: protein: recombinant; tags: N-terminal GST; dsDNA, one strand shown
T3 sequence: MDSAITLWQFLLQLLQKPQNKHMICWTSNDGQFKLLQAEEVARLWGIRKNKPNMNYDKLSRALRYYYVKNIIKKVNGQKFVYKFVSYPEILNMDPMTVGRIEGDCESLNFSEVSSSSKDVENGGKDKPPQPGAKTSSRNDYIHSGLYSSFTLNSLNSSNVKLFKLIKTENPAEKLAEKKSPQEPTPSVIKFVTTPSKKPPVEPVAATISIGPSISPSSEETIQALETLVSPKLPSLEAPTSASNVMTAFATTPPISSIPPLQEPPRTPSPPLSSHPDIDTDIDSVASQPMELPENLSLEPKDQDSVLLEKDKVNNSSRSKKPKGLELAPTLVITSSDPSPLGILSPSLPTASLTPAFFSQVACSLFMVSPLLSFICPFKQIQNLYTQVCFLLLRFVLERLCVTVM
Method in brief: as §1

ETV2 = target: T4, ETV2 (Homo sapiens, UniProt O00321 1-342); conditions: protein: recombinant; tags: N-terminal GST; dsDNA, one strand shown
T4 sequence: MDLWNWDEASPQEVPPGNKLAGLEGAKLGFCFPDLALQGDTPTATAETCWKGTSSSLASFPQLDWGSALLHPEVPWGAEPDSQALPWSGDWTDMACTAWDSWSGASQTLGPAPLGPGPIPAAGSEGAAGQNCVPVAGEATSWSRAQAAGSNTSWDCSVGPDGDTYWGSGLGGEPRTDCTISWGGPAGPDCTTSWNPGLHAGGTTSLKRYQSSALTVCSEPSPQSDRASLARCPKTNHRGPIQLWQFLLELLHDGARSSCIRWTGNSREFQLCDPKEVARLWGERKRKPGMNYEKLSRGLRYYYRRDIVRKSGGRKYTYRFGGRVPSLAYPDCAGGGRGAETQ
Method in brief: as §1

ELF3 = target: T5, ELF3 (Homo sapiens, UniProt P78545 1-371); conditions: protein: recombinant; tags: N-terminal GST; dsDNA, one strand shown
T5 sequence: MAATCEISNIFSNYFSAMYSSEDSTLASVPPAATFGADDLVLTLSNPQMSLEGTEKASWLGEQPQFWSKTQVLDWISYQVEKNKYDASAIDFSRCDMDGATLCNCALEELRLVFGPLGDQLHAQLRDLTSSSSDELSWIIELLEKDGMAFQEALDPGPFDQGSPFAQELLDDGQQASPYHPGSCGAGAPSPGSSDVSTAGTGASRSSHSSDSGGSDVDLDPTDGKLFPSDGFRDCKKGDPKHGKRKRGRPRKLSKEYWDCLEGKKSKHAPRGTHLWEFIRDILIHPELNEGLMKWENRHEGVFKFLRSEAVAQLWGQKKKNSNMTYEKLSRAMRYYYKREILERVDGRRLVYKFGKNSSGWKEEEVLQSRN
Method in brief: as §1

ETV1 = ETV1 (Homo sapiens, UniProt P50549 1-477); conditions: protein: recombinant; tags: N-terminal GST; dsDNA, one strand shown
Sequence of ETV1 (P50549 whole entry): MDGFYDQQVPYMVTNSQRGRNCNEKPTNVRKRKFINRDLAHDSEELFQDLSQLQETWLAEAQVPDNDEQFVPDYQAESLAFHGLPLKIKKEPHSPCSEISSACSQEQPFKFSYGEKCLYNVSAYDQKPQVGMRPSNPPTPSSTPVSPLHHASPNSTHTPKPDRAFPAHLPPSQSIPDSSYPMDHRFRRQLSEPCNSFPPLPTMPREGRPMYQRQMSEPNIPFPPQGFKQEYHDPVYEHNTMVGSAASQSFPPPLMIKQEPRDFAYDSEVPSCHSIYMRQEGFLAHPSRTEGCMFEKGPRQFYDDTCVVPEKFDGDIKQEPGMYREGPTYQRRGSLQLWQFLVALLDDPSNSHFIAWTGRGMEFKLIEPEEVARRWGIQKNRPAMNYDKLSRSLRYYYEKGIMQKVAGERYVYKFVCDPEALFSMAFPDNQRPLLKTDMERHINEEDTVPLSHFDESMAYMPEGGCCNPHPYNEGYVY
Method in brief: as §1

ERF = target: T6, ERF (Homo sapiens, UniProt P50548 1-548); conditions: protein: recombinant; tags: N-terminal GST; dsDNA, one strand shown
T6 sequence: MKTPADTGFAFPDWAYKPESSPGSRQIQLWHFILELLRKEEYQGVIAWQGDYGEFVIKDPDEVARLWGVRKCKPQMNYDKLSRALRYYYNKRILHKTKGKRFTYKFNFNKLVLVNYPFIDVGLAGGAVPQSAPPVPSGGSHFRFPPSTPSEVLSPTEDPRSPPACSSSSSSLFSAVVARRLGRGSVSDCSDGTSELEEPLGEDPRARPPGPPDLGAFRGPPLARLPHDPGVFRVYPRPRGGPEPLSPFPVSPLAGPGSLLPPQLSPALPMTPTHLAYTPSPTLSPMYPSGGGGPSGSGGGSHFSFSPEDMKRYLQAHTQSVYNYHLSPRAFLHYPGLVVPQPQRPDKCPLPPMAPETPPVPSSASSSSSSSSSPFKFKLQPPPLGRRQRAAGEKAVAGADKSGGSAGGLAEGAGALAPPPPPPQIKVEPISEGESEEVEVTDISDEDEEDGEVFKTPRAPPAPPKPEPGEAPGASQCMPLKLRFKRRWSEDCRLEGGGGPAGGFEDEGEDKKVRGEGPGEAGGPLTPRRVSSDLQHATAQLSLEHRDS
Method in brief: as §1

ETV3L = target: T7, ETV3L (Homo sapiens, UniProt Q6ZN32 1-361); conditions: protein: recombinant; tags: N-terminal GST; dsDNA, one strand shown
T7 sequence: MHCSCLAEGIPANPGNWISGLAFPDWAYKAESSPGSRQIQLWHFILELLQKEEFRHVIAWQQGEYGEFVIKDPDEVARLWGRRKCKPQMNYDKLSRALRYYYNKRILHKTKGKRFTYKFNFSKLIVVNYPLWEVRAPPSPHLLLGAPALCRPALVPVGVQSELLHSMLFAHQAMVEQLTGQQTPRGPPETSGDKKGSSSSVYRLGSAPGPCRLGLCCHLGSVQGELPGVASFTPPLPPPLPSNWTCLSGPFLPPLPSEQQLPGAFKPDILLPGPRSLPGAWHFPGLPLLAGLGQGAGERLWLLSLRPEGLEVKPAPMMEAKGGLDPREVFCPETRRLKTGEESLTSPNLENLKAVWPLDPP
Method in brief: as §1

ETS2 = target: T8, ETS2 (Homo sapiens, UniProt P15036 1-469); conditions: protein: recombinant; tags: N-terminal GST; dsDNA, one strand shown
T8 sequence: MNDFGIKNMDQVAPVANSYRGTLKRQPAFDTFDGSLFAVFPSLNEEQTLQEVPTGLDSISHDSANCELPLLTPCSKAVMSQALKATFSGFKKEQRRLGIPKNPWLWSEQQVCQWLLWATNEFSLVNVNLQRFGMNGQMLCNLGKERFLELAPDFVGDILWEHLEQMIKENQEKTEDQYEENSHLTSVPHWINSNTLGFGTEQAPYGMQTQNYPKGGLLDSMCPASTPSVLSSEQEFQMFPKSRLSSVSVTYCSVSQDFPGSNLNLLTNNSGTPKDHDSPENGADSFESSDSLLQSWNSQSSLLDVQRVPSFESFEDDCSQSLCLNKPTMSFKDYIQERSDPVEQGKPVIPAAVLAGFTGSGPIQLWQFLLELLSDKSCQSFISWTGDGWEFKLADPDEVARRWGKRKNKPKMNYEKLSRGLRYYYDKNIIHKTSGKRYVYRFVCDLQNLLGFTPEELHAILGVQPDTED
Method in brief: as §1

SPDEF = target: T9, SPDEF (Homo sapiens, UniProt O95238 1-335); conditions: protein: recombinant; tags: N-terminal GST; dsDNA, one strand shown
T9 sequence: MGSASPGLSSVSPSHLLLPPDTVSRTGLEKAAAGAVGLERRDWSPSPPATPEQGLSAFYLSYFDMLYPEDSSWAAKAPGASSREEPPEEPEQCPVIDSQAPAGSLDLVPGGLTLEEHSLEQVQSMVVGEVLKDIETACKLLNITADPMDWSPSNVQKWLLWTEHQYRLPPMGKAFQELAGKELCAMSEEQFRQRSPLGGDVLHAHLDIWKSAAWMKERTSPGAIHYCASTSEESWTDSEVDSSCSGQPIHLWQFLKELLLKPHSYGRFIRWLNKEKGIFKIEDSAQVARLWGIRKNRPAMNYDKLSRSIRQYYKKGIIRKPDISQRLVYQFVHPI
Method in brief: as §1

ETV7 = target: T10, ETV7 (Homo sapiens, UniProt Q9Y603 1-341); conditions: protein: recombinant; tags: N-terminal GST; dsDNA, one strand shown
T10 sequence: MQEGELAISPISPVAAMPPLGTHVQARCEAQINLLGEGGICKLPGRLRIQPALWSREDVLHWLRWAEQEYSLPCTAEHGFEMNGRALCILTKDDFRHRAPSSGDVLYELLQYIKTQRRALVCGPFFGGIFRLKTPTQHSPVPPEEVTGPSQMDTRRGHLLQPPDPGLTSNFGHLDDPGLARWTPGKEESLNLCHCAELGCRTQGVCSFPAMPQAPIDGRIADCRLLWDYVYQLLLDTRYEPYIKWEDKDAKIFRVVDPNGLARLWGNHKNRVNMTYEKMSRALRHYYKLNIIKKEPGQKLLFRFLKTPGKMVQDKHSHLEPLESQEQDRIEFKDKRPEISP
Method in brief: as §1

ELF5 = target: T11, ELF5 (Homo sapiens, UniProt Q9UKW6-2 1-255); conditions: protein: recombinant; tags: N-terminal GST; dsDNA, one strand shown
T11 sequence: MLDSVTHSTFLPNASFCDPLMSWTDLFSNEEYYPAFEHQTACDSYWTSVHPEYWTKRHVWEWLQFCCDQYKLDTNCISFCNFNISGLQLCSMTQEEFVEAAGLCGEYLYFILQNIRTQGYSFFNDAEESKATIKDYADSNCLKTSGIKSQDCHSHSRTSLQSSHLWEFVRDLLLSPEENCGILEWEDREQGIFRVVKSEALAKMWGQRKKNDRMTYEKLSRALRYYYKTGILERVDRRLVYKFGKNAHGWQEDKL
Method in brief: as §1

ETV3 = target: T12, ETV3 (Homo sapiens, UniProt P41162-2 1-143); conditions: protein: recombinant; tags: N-terminal GST; dsDNA, one strand shown
T12 sequence: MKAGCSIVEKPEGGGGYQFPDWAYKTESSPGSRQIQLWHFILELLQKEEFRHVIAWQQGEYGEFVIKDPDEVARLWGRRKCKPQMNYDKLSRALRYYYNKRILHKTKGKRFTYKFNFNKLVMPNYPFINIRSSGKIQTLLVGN
Method in brief: as §1

ETV6 = ETV6 (Homo sapiens, UniProt P41212 1-452); conditions: protein: recombinant; tags: N-terminal GST; dsDNA, one strand shown
Sequence of ETV6 (P41212 whole entry): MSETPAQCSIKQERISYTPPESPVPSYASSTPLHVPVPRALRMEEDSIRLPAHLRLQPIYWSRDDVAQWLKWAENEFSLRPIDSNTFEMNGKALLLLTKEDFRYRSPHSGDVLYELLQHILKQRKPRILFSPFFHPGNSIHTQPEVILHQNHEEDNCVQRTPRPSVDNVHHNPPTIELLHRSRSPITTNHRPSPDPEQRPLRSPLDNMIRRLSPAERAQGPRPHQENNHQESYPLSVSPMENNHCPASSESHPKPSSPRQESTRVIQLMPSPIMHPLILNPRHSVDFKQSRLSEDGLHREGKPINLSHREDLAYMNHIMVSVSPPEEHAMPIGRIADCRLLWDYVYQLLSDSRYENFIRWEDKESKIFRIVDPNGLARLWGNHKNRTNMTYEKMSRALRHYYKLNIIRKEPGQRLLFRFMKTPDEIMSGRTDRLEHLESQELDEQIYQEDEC
Method in brief: as §1

Sequence | binding signal (FEV) | binding signal (ETV5) | binding signal (HSF1) | binding signal (SPIC) | binding signal (ELF4) | binding signal (ELK4) | binding signal (ETV2) | binding signal (ELF3) | binding signal (ETV1) | binding signal (ERF) | binding signal (ETV3L) | binding signal (ETS2) | binding signal (SPDEF) | binding signal (ETV7) | binding signal (ELF5) | binding signal (ETV3) | binding signal (ETV6)
CCGGCA | 1.53 fold enrichment (6-mer frequency, TF over GST control) | 1.47 fold enrichment (6-mer frequency, TF over GST control) | 1.01 fold enrichment (6-mer frequency, TF over GST control) | 1.32 fold enrichment (6-mer frequency, TF over GST control) | 1.28 fold enrichment (6-mer frequency, TF over GST control) | 1.24 fold enrichment (6-mer frequency, TF over GST control) | 1.28 fold enrichment (6-mer frequency, TF over GST control) | 1.31 fold enrichment (6-mer frequency, TF over GST control) | 1.46 fold enrichment (6-mer frequency, TF over GST control) | 1.28 fold enrichment (6-mer frequency, TF over GST control) | 1.47 fold enrichment (6-mer frequency, TF over GST control) | 1.43 fold enrichment (6-mer frequency, TF over GST control) | 1.67 fold enrichment (6-mer frequency, TF over GST control) | 1.27 fold enrichment (6-mer frequency, TF over GST control) | 1.51 fold enrichment (6-mer frequency, TF over GST control) | 1.45 fold enrichment (6-mer frequency, TF over GST control) | 1.61 fold enrichment (6-mer frequency, TF over GST control)
CCGTAC | 1.24 fold enrichment (6-mer frequency, TF over GST control) | 1.33 fold enrichment (6-mer frequency, TF over GST control) | 1.06 fold enrichment (6-mer frequency, TF over GST control) | 1.18 fold enrichment (6-mer frequency, TF over GST control) | 1.26 fold enrichment (6-mer frequency, TF over GST control) | 1.36 fold enrichment (6-mer frequency, TF over GST control) | 1.42 fold enrichment (6-mer frequency, TF over GST control) | 1.33 fold enrichment (6-mer frequency, TF over GST control) | 1.34 fold enrichment (6-mer frequency, TF over GST control) | 1.39 fold enrichment (6-mer frequency, TF over GST control) | 1.25 fold enrichment (6-mer frequency, TF over GST control) | 1.32 fold enrichment (6-mer frequency, TF over GST control) | 1.41 fold enrichment (6-mer frequency, TF over GST control) | 1.32 fold enrichment (6-mer frequency, TF over GST control) | 1.46 fold enrichment (6-mer frequency, TF over GST control) | 1.36 fold enrichment (6-mer frequency, TF over GST control) | 1.33 fold enrichment (6-mer frequency, TF over GST control)
